# 3CLpro inhibitor = SARS-CoV 3CLpro protease inhibitors, primary screen, biochemical, quenched FRET; inhibition, % at 6 µM; Replicase polyprotein 1ab (Severe acute respiratory syndrome coronavirus), P0C6X7; recombinant SARS-CoV 3CLpro, quenched FRET peptide cleavage; 290,000 tested, 0.14% active; in the data active means inhibition above about 12%
# GDH-TPI counter = GDH-TPI coupling enzyme inhibitors, primary screen, artefact control for M. tuberculosis FBA inhibitor project, biochemical, absorbance, full deck | GDH-TPI coupled enzyme counterscreen, NADH absorbance | inhibition, % at 4.8 µM | 360,000 tested, 1.2% active | AID 588335, 2011; in the data active means inhibition above about 30%;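 further: 0% = DMSO wells and 100% = wells lacking the enzyme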
# FBA Mtb inh = Mtb FBA enzyme inhibitors, primary screen, biochemical, fluorescence, strain H37Rv. 360,000 tested, 2.3% active. purified M. tuberculosis FBA, fluorescence read-out. inhibition, % at 1 µM. Fructose-bisphosphate aldolase (Mycobacterium tuberculosis (strain ATCC 25618 / H37Rv)), …; in the data active means inhibition above about 27%;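 further: 0% = vehicle and 100% = reference inhibitor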
# Target sequence (P9WQA3 whole entry, looked up): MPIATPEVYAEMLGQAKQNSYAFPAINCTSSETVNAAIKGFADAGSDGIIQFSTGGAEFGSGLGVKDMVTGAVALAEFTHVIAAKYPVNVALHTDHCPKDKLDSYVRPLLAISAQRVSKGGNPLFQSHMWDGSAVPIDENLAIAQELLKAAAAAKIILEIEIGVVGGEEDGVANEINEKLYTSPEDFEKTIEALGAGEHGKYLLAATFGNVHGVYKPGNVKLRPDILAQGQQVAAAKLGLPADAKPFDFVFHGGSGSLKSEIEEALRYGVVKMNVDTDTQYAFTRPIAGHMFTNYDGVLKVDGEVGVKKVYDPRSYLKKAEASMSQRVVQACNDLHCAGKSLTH
# FadD28 binding = inhibitors of FadD28 bisubstrate probe binding, primary screen, biochemical, fluorescence polarization, single point; inhibition, % at 12.5 µM; 360,000 tested, 0.22% active; AID 588549, 2011; in the data active means inhibition above about 8.5%, passing the limit was not always enough
# Mtb BioA inh = M. tuberculosis BioA enzyme inhibitors, primary screen, biochemical, plate reader, single point, HTS. inhibition, % at 9.99 µM. purified M. tuberculosis BioA enzyme. 360,000 tested, 0.096% active. AID 602481, 2012. 7,8-diaminopelargonic acid synthase BioA (Mycobacterium tuberculosis); in the data active means inhibition above about 40%
# Active calls of the source: *; . = no result shown; + = active, no number. A selection: hits, their analogues and other compounds. The true share with any hit is near 3.1%.
SMILES,3CLpro inhibitor,GDH-TPI counter,FBA Mtb inh,FadD28 binding,Mtb BioA inh
NNc1ccc([N+](=O)[O-])c2[nH][nH]c(=O)c12,.,7,-5,16*,3
Cc1ccc(NC(=O)CN2C(=O)N/C(=C/c3cc(C)n(-c4ccc(C(=O)O)cc4)c3C)C2=O)cc1,6,10,7,52*,.
COc1ccc(S(=O)(=O)Nc2ccc3c(c2)C(=O)N([C@@H](C)CO)C[C@H](C)[C@@H](CN(C)C)OCCCC[C@H](C)O3)cc1,.,.,.,.,-1
C[C@@H]1CN([C@H](C)CO)C(=O)c2cc(-c3cccnc3)cnc2O[C@@H]1CN(C)C(=O)Cc1cccnc1,.,.,.,.,-2
C[C@@H]1CCCCO[C@H](CN(C)S(=O)(=O)c2ccc(Cl)cc2)[C@H](C)CN([C@H](C)CO)C(=O)c2cc(NC(=O)Cc3ccccc3)ccc2O1,.,.,.,.,0
CC(=O)c1ccc(-c2cccs2)s1,-3,10,+,-2,0
CCCN(CCC)Cc1c(C(=O)N/N=C/c2ccc(C)o2)nnn1-c1nonc1N,-5,19,1,-2,10
Cc1nc2sc(C(c3ccco3)N3CCN(c4ccccc4F)CC3)c(O)n2n1 (configuration not stated),0,18,1,-1,1
CNC(=O)COC(=O)COc1ccc2c(C)cc(=O)oc2c1,1,3,23,-5,0
Cc1ccc(-c2nc(C#N)c(N3CCC(C(N)=O)CC3)o2)cc1,-3,15,179*,1,-2
C[C@@H]1CCCCO[C@H](CN(C)Cc2ccccc2)[C@H](C)CN([C@H](C)CO)C(=O)c2cc(NS(=O)(=O)c3cn(C)cn3)ccc2O1,.,.,.,.,-4
O=C(CCN1CCCCC1)NCC[C@H]1CC[C@H](NC(=O)C2CCCC2)[C@@H](CO)O1,.,.,.,.,1
COc1ccc2c(-c3ccc(S(N)(=O)=O)cc3)c(-c3ccc(S(C)(=O)=O)cc3)sc2c1,.,12,+,0,0
Fc1ccc(C2=CC(c3ccco3)n3ncnc3N2)cc1 (configuration not stated),-1,19,113*,-2,-19
CCOc1cccc(-c2c(C(=O)N/N=C/c3ccc(C)s3)nnn2-c2nonc2N)c1,3,29,3,-2,-7
CCOc1ccc(NC(=O)C2C(C(=O)O)C3(Cl)C(Cl)=C(Cl)C2(Cl)C3(Cl)Cl)cc1 (configuration not stated),-3,-3,2,21*,.
O=C(N[C@@H]1CC[C@@H](CCNC(=O)C2CCCC2)O[C@H]1CO)c1ccncc1,.,.,.,.,-3
COc1ccccc1/C=N/NC(=O)c1cccc(NC(=O)c2ccccc2Cl)c1,0,19,2,-3,.
CC(C1CC2CCC1C2)n1c(COc2ccccc2F)nnc1SCC(N)=O (configuration not stated),2,-5,+,1,6
CCCn1c(-c2ccccc2)nc2c(=O)n(C)c(=O)[nH]c21,-1,9,+,-1,-4
CCCCCCCCCCCCCCC[C@@H](O)[C@@H](N)CO,.,8,-2,48*,-1
CC(=O)Oc1ccc2cc(-c3nc4ccccc4n3C)c(=O)oc2c1,4,30,+,-2,-3
Cc1ccc(-c2ccc(/C=N/N=C3/NC(=O)C(CC(=O)O)S3)o2)c([N+](=O)[O-])c1 (configuration not stated),1,36*,-4,1,.
O=C1CCC/C(=N/NC(=O)c2sc3ccccc3c2Cl)C1,-1,55*,1,1,.
Cc1ccc2nc(-c3ccc(SCC(=O)O)nc3)[nH]c2c1,0,53*,+,-7,0
C[C@H](CO)N1C[C@H](C)[C@H](CN(C)C(=O)Nc2cccc3ccccc23)Oc2c(NC(=O)c3nc4ccccc4s3)cccc2C1=O,.,.,.,.,-1
CCC(=O)N1[C@H](CO)[C@H](c2ccc(-c3ccccc3)cc2)[C@@H]1CNC(=O)COC,.,.,.,.,7
O=C(O)C1Nc2c(O)cccc2C2C=CCC12 (configuration not stated),1,9,-6,15*,.
CCOC(=O)C1CCN(C=Nc2cc(C)on2)CC1,-3,8,+,-2,2
